Source: PubChem
Sampled rows, rich in hits. Any-hit rate of the full collection: about 10%.
ALOX12 inhib: qHTS Assay for Inhibitors of 12-hLO (12-human lipoxygenase); purified 12-hLO, xylenol orange hydroperoxide absorbance; Polyunsaturated fatty acid lipoxygenase ALOX12 (Homo sapiens), P18054; Potency, µM (top dose mostly 57.1 µM), actives largely listed as inhibitors; 0.12% of 150,000 active; AID 1452, 2008; active = well fitted inhibition curve with a large enough effect; inconclusive = small, poorly fitted or top-dose-only effect; note: nearly all actives have a fitted effect of over 55% in size
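Lipoxygenase turnover measured by absorbance at 573 and 405 nm after Fe-XO development. Human 12hLO 150 nM, arachidonate 40 uM, pH 7.0 Hepes buffer with detergent; 15 min compound preincubation, 30 min reaction.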
HPGD inh: qHTS Assay for Inhibitors of HPGD (15-Hydroxyprostaglandin Dehydrogenase) | Potency, µM, usual class: inhibitors | 4.3% of 150,000 active | purified HPGD, NADH fluorescence kinetic, PGE2 substrate | 15-hydroxyprostaglandin dehydrogenase [NAD(+)] (Homo sapiens), P15428
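NADH formation kinetics: reaction with 30 uM PGE2 and 1 mM NAD+ (final), 20 nM enzyme, Tris-HCl pH 8 with Tween 20, after 15 min compound preincubation at room temperature. Fluorescence change, last versus first of five reads.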
LMNA splice mod: qHTS Assay for Modulators of Lamin A Splicing. HeLa LMNA splicing GFP/RFP minigene ratio, 48 h. Potency, µM (titrated, usually from 46.1 µM), hits mostly inhibitors. 0.01% of 200,000 active. AID 1487, 2009; active = well fitted inhibition curve with a large enough effect in the signal ratio, with a control signal flat, not every such curve was filed as active; inconclusive = small, poorly fitted or top-dose-only effect, or effect the other way, or a change in a side signal; the % refers to the signal ratio
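S3 HeLa stable clones carrying a lamin A-EGFP splicing minigene plus DsRed2 were seeded at 600 cells/well in Opti-MEM with 2% FBS, pin-dosed and incubated 48 h at 37°C. Acumen cytometry (488 nm) gave the GFP/RFP total-intensity ratio.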
PNC assembly inh: High Content Assay for Compounds that inhibit the Assembly of the Perinucleolar Compartment. PC3M PTB-GFP, PNC prevalence imaging, 16 h; hits give low values. activity change (PNC), negative = inhibition, % at 10 µM. 3.1% of 140,000 active. AID 2417, 2010;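 active = readout at or below -70, meaning at least 70% loss of cells showing the perinucleolar compartment, a nuclear body marking cancer cells; inconclusive = readout between -30 and a set limit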
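PC3M cells stably expressing PTB-GFP, 750–1000 cells/well, treated 16 h at 37 °C with compound (23 nl of library stock), in duplicate. After paraformaldehyde fixation and Hoechst stain, imaged at 20x; PNC prevalence scored by image analysis.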
ALDH1A1 inh: qHTS Assay for Inhibitors of Aldehyde Dehydrogenase 1 (ALDH1A1) | AID 1030, 2008 | Purified ALDH1A1, NADH fluorescence, propionaldehyde substrate | Potency, µM (series often up to 75.3 µM), most hits filed as inhibitors | 7.3% of 220,000 active
Target sequence (P00352 whole entry, looked up): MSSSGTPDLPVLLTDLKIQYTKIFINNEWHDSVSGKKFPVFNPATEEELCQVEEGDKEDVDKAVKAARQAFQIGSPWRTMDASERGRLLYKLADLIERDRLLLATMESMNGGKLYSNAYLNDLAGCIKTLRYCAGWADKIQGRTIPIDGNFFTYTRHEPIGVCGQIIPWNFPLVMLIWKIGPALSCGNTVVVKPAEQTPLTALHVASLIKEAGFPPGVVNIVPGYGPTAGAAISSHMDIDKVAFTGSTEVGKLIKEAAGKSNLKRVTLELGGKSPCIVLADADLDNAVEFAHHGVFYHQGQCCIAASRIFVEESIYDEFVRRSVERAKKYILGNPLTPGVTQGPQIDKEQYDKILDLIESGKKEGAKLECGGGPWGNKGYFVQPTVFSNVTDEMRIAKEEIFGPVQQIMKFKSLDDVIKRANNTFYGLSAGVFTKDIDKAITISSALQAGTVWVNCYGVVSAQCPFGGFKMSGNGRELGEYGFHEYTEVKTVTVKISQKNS
HPGD inh cf: Confirmation qHTS Assay for Inhibitors of HPGD (15-Hydroxyprostaglandin Dehydrogenase). 90% of 90 active. Potency, µM (series often up to 57.1 µM), most hits filed as inhibitors. recombinant HPGD, NADH fluorescence, PGE2 substrate. shares compounds with HPGD inh; calls by dose curve
A number is an active result; [ ] = remark or other dose. Unless noted, calls come from the whole dose curve; as a rule, active = well fitted inhibition curve with a large enough effect (not every such curve was filed as active); inconclusive = small, poorly fitted or top-dose-only effect, or another doubt; inactive = no such curve, though single readings can be large or run the other way.

How did Cc1ccc(CCNC(=O)C2CCC(CNc3c(N4CCC(C)CC4)c(=O)c3=O)CC2)cc1 (stereo unspecified) do in these assays?
ALOX12 inhib: inactive; HPGD inh: inconclusive; LMNA splice mod: inconclusive; PNC assembly inh: inactive; ALDH1A1 inh: inactive; HPGD inh cf: 14.1µM

What do the screens show for `Cc1ccccc1N1CC(=O)N(c2ccccc2C)CC1=O`?
ALOX12 inhib: inactive; HPGD inh: inactive; LMNA splice mod: inactive; PNC assembly inh: inactive; ALDH1A1 inh: inactive

How did O=C(NCc1ccccc1)c1csc2c1CCCC2 do in these assays?
LMNA splice mod: inactive[9.22 µM]; ALDH1A1 inh: inactive

How did Cc1cccc(OCC(=O)Nc2ccc(C(=O)OCc3cc(=O)n4nc(C5CC5)sc4n3)cc2)c1 do in these assays?
LMNA splice mod: inactive

Results for CCc1ccccc1NC(=O)c1cc(S(=O)(=O)N2CCCc3ccccc32)ccc1F ?
LMNA splice mod: inactive

What do the screens show for `O=C1ON=C(c2ccccc2)/C1=C/c1ccc(-c2ccccc2[N+](=O)[O-])o1`?
ALOX12 inhib: inactive; HPGD inh: 1.58µM; LMNA splice mod: inconclusive; PNC assembly inh: inactive; ALDH1A1 inh: 10µM; HPGD inh cf: 0.447µM

Results for COc1ccccc1NC(=O)c1sc2nc(Cc3ccccc3)cc(C(F)(F)F)c2c1N ?
ALOX12 inhib: inactive; HPGD inh: inactive; LMNA splice mod: inactive; PNC assembly inh: inactive; ALDH1A1 inh: inactive; HPGD inh cf: inactive

Results for COc1cccc(CNc2ccc(C)c(Cl)c2)c1 ?
ALDH1A1 inh: inactive

Results for Cc1ccccc1C(=O)N1CCc2ccccc2C1 ?
ALOX12 inhib: inactive; HPGD inh: 0.631µM; LMNA splice mod: inactive; PNC assembly inh: inactive; ALDH1A1 inh: inconclusive; HPGD inh cf: 2.51µM

What do the screens show for `CCC(C)(C)C`?
ALOX12 inhib: inactive; HPGD inh: inactive; ALDH1A1 inh: inactive

Results for O=C(CSc1n[nH]c(-c2ccccc2)n1)Nc1ncc(Br)cc1Br ?
ALOX12 inhib: inactive; HPGD inh: 0.794µM; LMNA splice mod: inconclusive; PNC assembly inh: inactive; ALDH1A1 inh: inactive; HPGD inh cf: 1.41µM

How did O=C(NC1CCCCCC1)c1ccccc1-c1ccccc1 do in these assays?
ALOX12 inhib: inactive; HPGD inh: inactive; LMNA splice mod: inactive; PNC assembly inh: inactive; ALDH1A1 inh: inactive

What do the screens show for `CSCCCNC(=S)N1CCN(S(=O)(=O)c2cccc(C(F)(F)F)c2)CC1`?
ALOX12 inhib: inactive; HPGD inh: inactive; LMNA splice mod: inactive; PNC assembly inh: inactive; ALDH1A1 inh: inactive

How did O=C(NCCc1ccc(Cl)cc1)C1CCC(CNc2c(N3CCCCC3)c(=O)c2=O)CC1 (stereo unspecified) do in these assays?
ALOX12 inhib: inactive; HPGD inh: inactive; LMNA splice mod: inconclusive; PNC assembly inh: inactive; ALDH1A1 inh: inactive; HPGD inh cf: 17.8µM

What do the screens show for `CC1CCN(c2c(NCC3CCC(C(=O)NCCc4ccccc4)CC3)c(=O)c2=O)CC1` (stereo unspecified)?
ALOX12 inhib: inactive; HPGD inh: 6.31µM; LMNA splice mod: inconclusive; PNC assembly inh: inconclusive; ALDH1A1 inh: inactive; HPGD inh cf: 6.31µM

How did COc1ccc(C/C(C)=N/NC(=O)C2COc3ccccc3O2)cc1 (stereo unspecified) do in these assays?
LMNA splice mod: inactive; ALDH1A1 inh: inconclusive

What do the screens show for `O=C(Nc1ccc(C(=O)N2CCCCC2)cc1)c1ccc(Br)cc1`?
ALOX12 inhib: inactive; HPGD inh: 0.631µM; LMNA splice mod: inactive; PNC assembly inh: inactive; ALDH1A1 inh: 14.1µM; HPGD inh cf: 0.355µM

What do the screens show for `COc1ccccc1C(=O)Nc1ccc(C(=O)N2CCCC2)cc1`?
ALOX12 inhib: inactive; HPGD inh: 1.41µM; LMNA splice mod: inactive; PNC assembly inh: inconclusive; ALDH1A1 inh: inactive; HPGD inh cf: 1µM
